How the values were obtained:
Test in all cases: DAPPL (digital affinity profiling via proximity ligation, sequencing); 10 mM Tris-HCl pH 7.5, 50 mM NaCl, 1 mM DTT, 4% glycerol, room temperature, 30 min; GST-TFs on glutathione beads, 16-mer random dsDNA library, 0.1% formaldehyde crosslink after washing; high values mean tight binding
FEV = biological target: T1, FEV (Homo sapiens, UniProt Q99581 1-238); conditions: protein: recombinant; tags: N-terminal GST; dsDNA, one strand shown
T1 sequence: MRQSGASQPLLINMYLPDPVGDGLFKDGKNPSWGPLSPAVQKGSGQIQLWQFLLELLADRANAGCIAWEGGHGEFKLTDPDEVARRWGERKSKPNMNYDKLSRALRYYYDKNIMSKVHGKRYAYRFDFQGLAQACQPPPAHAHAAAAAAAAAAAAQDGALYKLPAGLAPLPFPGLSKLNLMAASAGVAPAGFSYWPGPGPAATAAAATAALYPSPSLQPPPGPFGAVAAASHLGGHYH
Outline: (§1)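 Human transcription factors carrying a GST fusion were produced in yeast, bound to glutathione beads, tagged with DNA barcodes and pooled together with a tag-only sample. Each pool was held with 200 nmole of a random double-stranded 16-mer DNA library in Tris/NaCl/DTT/glycerol buffer for 30 min at room temperature, then washed, crosslinked in 0.1% formaldehyde, proximity-ligated with BsaI/T4 ligase (1 h, 37 °C), PCR-amplified and sequenced on an Illumina NextSeq500. Binding signal is the read frequency of each hexamer for a given factor divided by its frequency in the tag-only sample.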

ETV5 = ETV5 (Homo sapiens, UniProt P41161 1-510); conditions: protein: recombinant; tags: N-terminal GST; dsDNA, one strand shown
Outline: as §1

HSF1 = HSF1 (Homo sapiens, UniProt Q00613 1-529); conditions: protein: recombinant; tags: N-terminal GST; chain copies: 3; dsDNA, one strand shown
Outline: as §1

SPIC = biological target: T2, SPIC (Homo sapiens, UniProt Q8N5J4 1-248); conditions: protein: recombinant; tags: N-terminal GST; dsDNA, one strand shown
T2 sequence: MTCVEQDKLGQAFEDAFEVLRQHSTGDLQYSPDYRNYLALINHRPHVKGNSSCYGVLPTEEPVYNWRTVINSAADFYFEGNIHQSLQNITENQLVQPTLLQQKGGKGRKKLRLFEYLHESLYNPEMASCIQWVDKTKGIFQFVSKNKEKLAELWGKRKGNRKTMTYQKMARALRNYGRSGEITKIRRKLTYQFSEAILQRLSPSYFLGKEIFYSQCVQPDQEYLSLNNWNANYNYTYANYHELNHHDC
Outline: as §1

ELF4 = ELF4 (Homo sapiens, UniProt Q99607 1-663); conditions: protein: recombinant; tags: N-terminal GST; dsDNA, one strand shown
Outline: as §1

ELK4 = biological target: T3, ELK4 (Homo sapiens, UniProt P28324-2 1-405); conditions: protein: recombinant; tags: N-terminal GST; dsDNA, one strand shown
T3 sequence: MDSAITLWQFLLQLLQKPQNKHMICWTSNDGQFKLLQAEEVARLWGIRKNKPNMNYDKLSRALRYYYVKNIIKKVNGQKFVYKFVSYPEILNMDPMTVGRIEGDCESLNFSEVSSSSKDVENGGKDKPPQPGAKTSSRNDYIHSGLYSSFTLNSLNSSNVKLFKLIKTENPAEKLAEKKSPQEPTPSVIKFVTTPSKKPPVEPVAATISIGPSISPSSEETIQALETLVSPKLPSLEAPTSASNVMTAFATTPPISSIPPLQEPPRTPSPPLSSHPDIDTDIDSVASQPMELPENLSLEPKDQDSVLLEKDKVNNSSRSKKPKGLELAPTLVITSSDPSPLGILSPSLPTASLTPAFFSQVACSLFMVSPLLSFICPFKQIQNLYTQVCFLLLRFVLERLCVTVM
Outline: as §1

ETV2 = biological target: T4, ETV2 (Homo sapiens, UniProt O00321 1-342); conditions: protein: recombinant; tags: N-terminal GST; dsDNA, one strand shown
T4 sequence: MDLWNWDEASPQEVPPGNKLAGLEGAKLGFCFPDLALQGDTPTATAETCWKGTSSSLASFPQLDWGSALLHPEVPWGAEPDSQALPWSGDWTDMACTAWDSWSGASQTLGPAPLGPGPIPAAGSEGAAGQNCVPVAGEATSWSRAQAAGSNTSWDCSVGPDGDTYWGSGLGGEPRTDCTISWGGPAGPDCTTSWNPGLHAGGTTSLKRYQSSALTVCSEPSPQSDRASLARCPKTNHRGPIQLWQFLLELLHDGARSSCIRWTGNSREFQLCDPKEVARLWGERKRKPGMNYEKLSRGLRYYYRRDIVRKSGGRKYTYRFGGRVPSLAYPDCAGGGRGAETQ
Outline: as §1

ELF3 = biological target: T5, ELF3 (Homo sapiens, UniProt P78545 1-371); conditions: protein: recombinant; tags: N-terminal GST; dsDNA, one strand shown
T5 sequence: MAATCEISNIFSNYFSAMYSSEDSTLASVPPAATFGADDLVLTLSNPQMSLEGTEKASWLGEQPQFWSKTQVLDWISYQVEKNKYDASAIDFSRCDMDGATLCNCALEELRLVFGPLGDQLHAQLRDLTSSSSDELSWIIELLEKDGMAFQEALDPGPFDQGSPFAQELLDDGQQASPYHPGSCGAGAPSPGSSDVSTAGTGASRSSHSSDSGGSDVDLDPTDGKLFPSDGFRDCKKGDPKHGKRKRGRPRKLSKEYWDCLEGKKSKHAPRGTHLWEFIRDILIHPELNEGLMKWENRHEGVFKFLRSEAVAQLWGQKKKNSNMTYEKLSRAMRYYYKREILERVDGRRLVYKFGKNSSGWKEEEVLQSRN
Outline: as §1

CRX = CRX (Homo sapiens, UniProt O43186 1-299); conditions: protein: recombinant; tags: N-terminal GST; dsDNA, one strand shown
Outline: as §1

Sequence of HSF1 (Q00613 whole entry): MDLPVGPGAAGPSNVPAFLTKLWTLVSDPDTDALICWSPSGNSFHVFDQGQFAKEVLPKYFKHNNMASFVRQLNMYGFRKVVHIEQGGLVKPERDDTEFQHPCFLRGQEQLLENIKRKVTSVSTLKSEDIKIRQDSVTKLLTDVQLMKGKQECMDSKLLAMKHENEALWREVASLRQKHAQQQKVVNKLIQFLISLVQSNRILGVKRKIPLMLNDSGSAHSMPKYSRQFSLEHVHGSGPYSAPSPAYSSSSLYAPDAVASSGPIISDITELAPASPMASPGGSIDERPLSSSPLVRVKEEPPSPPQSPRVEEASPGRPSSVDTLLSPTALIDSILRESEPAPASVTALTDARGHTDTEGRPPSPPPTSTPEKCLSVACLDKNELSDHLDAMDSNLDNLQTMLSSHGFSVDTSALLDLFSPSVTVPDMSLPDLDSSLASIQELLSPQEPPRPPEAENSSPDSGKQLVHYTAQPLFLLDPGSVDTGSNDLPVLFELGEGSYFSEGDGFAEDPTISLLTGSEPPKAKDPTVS
Sequence of ETV5 (P41161 whole entry): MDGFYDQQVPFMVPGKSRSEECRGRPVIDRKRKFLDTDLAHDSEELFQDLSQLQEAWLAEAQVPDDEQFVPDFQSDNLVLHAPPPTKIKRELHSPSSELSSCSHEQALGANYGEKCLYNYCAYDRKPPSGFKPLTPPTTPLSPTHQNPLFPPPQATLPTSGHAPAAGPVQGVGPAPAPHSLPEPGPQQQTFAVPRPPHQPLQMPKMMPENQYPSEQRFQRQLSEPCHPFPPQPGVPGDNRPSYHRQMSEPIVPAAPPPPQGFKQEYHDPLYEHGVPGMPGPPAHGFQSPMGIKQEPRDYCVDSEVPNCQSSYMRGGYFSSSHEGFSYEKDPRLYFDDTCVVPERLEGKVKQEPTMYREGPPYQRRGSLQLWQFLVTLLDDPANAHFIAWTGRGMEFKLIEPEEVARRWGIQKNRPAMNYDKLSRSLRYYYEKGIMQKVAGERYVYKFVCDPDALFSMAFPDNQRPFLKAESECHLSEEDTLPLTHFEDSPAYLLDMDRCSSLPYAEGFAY
Sequence of CRX (O43186 whole entry): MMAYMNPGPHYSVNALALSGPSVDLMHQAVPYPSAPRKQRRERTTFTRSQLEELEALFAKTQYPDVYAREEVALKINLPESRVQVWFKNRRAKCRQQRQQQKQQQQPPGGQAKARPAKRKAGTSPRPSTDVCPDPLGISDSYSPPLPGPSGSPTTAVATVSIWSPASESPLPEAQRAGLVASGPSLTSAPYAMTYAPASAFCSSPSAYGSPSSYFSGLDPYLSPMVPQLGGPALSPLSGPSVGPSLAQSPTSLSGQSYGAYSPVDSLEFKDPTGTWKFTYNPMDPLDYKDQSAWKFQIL
Sequence of ELF4 (Q99607 whole entry): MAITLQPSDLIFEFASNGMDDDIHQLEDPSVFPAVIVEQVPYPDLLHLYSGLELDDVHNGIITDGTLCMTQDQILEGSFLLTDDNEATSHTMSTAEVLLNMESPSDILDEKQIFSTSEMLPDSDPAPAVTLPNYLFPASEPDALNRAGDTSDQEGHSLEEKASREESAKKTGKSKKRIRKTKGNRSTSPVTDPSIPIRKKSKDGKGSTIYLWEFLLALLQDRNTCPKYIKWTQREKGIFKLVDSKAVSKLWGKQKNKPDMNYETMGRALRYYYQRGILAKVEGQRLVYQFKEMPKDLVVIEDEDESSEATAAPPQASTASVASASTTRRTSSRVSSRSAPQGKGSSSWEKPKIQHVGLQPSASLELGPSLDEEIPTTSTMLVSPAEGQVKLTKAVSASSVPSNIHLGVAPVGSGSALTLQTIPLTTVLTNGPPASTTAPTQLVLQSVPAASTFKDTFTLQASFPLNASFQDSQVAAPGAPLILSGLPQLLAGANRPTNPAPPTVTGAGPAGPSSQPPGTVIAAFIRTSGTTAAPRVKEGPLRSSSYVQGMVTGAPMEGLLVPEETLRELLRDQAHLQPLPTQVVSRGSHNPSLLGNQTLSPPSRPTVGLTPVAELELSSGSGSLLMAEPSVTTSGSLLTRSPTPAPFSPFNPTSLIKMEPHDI

In the case of TGCTGG, the binding signal (FEV) was 1.09 fold enrichment (6-mer frequency, TF over GST control), the binding signal (ETV5) was 1.04 fold enrichment (6-mer frequency, TF over GST control) and the binding signal (HSF1) was 1.43 fold enrichment (6-mer frequency, TF over GST control). For the same sequence, the binding signal (SPIC) was 1.06 fold enrichment (6-mer frequency, TF over GST control), the binding signal (ELF4) was 1.12 fold enrichment (6-mer frequency, TF over GST control) and the binding signal (ELK4) was 1.27 fold enrichment (6-mer frequency, TF over GST control). For the same sequence, the binding signal (ETV2) was 1.22 fold enrichment (6-mer frequency, TF over GST control), the binding signal (ELF3) was 1.02 fold enrichment (6-mer frequency, TF over GST control) and the binding signal (CRX) was 1.03 fold enrichment (6-mer frequency, TF over GST control).

From publication PMC7862700, “An all-to-all approach to the identification of sequence-specific readers for epigenetic DNA modifications on cytosine”
